Our source for the Potency, outcome and activity, negative = cell killing values is PubChem BioAssay (NCATS).

The subject of assay [1] is MCC-26. The experiment in a line: qHTS assay to identify novel small-molecules to repurpose for Merkel cell carcinoma treatment (AID 1296009). Also: nearly all actives have a fitted effect of over 60% in size. Conditions: MCC and control cell lines, CellTiter-Glo viability, 72 h; series mostly up to 46 µM. In short, it runs like this: (§1)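 Cell viability, measured as CellTiter-Glo luminescence, was normalized between DMSO and no-cell wells. The cells had been exposed to 8- or 11-point compound dilutions for 72 hr at 37 degree celsius.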
Background: Quantitative high-throughput screening tests each substance at several concentrations.

The subject of assay [2] is MKL-2. The description is as above. Conditions: MCC and control cell lines, CellTiter-Glo viability, 72 h; series mostly up to 46 µM. In short, it runs like this: as §1
(In general: ATP-based viability assays read luminescence as a measure of living cells.)

Assay [3] relates to UISO. Described as above. Conditions: MCC and control cell lines, CellTiter-Glo viability, 72 h; series mostly up to 46 µM. In short, it runs like this: as §1
Assay [4] relates to WaGa. The assay is described as above. The conditions noted are these: MCC and control cell lines, CellTiter-Glo viability, 72 h; series mostly up to 46 µM. An outline of the steps:
as §1

The subject of assay [5] is C33A. The experiment in a line: Primary qHTS to identify gynecologic anti-cancer compounds using libraries of approved drugs and bioactive compounds (AID 1345084). Also: nearly all actives have a fitted effect of over 55% in size. The conditions noted are these: Gynecologic cancer cell panel viability, ATPlite luminescence, 48 h; series mostly up to 57.5 µM. An outline of the steps:
(§2)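 In this quantitative HTS, cell killing is estimated from loss of ATP-dependent luciferase light. Cells see five compound concentrations over a 48 h exposure.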

In assay [6] the test system is CAOV3. The assay is described as above. Conditions: Gynecologic cancer cell panel viability, ATPlite luminescence, 48 h; series mostly up to 57.5 µM. In short, it runs like this: as §2
The test system of assay [7] is Es-2. The description is as above. The conditions noted are these: Gynecologic cancer cell panel viability, ATPlite luminescence, 48 h; series mostly up to 57.5 µM. In short, it runs like this: as §2
In assay [8] the test system is HeLa. The assay is described as above. The conditions noted are these: Gynecologic cancer cell panel viability, ATPlite luminescence, 48 h; series mostly up to 57.5 µM. In short, it runs like this: as §2
Assay [9] concerns Hek293T. The assay is described as above. Conditions: Gynecologic cancer cell panel viability, ATPlite luminescence, 48 h, control line for the selectivity index; series mostly up to 57.5 µM. An outline of the steps:
as §2

For assay [10], the system named is JEG-3. Described as above. Conditions: Gynecologic cancer cell panel viability, ATPlite luminescence, 48 h; series mostly up to 57.5 µM. In short, it runs like this: as §2
The subject of assay [11] is OV90. The assay is described as above. Conditions: Gynecologic cancer cell panel viability, ATPlite luminescence, 48 h; series mostly up to 57.5 µM. In short, it runs like this:
as §2

In assay [12] the test system is PA-1. Described as above. Conditions: Gynecologic cancer cell panel viability, ATPlite luminescence, 48 h; series mostly up to 57.5 µM. An outline of the steps: as §2
Assay [13] relates to SKOV3. Described as above. The conditions noted are these: Gynecologic cancer cell panel viability, ATPlite luminescence, 48 h; series mostly up to 57.5 µM. An outline of the steps: as §2
The subject of assay [14] is Tov-21-G. The assay is described as above. The conditions noted are these: Gynecologic cancer cell panel viability, ATPlite luminescence, 48 h; series mostly up to 57.5 µM. An outline of the steps: as §2
For assay [15], the system named is Tov112D. The description is as above. Conditions: Gynecologic cancer cell panel viability, ATPlite luminescence, 48 h; series mostly up to 57.5 µM. An outline of the steps:
as §2

Assay [16] has as its system MKL-1. The experiment in a line: qHTS assay to identify novel small-molecules to repurpose for Merkel cell carcinoma treatment (AID 1296009). Also: nearly all actives have a fitted effect of over 60% in size. The conditions noted are these: MCC and control cell lines, CellTiter-Glo viability, 72 h; series mostly up to 46 µM. An outline of the steps: as §1
Assay [17] relates to CASKI. The experiment in a line: Primary qHTS to identify gynecologic anti-cancer compounds using libraries of approved drugs and bioactive compounds (AID 1345084). Also: nearly all actives have a fitted effect of over 55% in size. The conditions noted are these: Gynecologic cancer cell panel viability, ATPlite luminescence, 48 h; series mostly up to 57.5 µM. In short, it runs like this: as §2
In assay [18] the test system is NIH3T3. The experiment in a line: qHTS assay to identify novel small-molecules to repurpose for Merkel cell carcinoma treatment (AID 1296009). Also: nearly all actives have a fitted effect of over 60% in size. Conditions: MCC and control cell lines, CellTiter-Glo viability, 72 h; at 44.8 µM (top of the series) unless noted. In short, it runs like this:
as §1

Assay [19] can be described thus: Drug repurposing screens with cells derived from glioblastoma tumor samples (AID 1345199). Also: nearly all actives have a fitted effect of over 40% in size. Conditions: GBM patient neurospheres viability, ATP luminescence, 48 h. An outline of the steps: (§3)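 Primary testing used CD133+ neurospheres from four GBM patients, seven concentrations, 48 h exposure and ATP-based viability; confirmation added three slower-growing patient lines.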

Assay [20] deals with astro. The description is as above. The conditions noted are these: viability, ATP luminescence, 48 h; series mostly up to 45.9 µM. An outline of the steps: as §3
The mark [21] stands for this setting: at 45.9 µM (top of the series), tumour line B.
Where [22] appears, read: at 45.9 µM (top of the series), tumour line D.
The mark [23] stands for this setting: at 46.1 µM (top of the series), tumour line C.

Results filed as inconclusive are left out. The source holds several records for some structures; these can differ, active in one and inactive in another. The source made the active and inactive calls. Calls follow the shape of the dose curve; as a rule, active = well fitted curve in the direction sought with a large enough effect; inconclusive = small, poorly fitted or top-dose-only effect, or another doubt; inactive = no such curve, though single readings can be large; an effect the other way counts as inactive or inconclusive.
% is scaled to controls: 0 for no effect and ±100 for the full control effect; potency is read from the fitted curve at half-maximal effect.

`COc1cc(Nc2ncc3c(n2)-c2ccc(Cl)cc2C(c2c(F)cccc2OC)=NC3)ccc1C(=O)O`: the Potency result in assay [1], in assay [2], in [3], in assay [7], in [8] and in assay [9] was “inactive” each time. The Potency entry in assay [10], in [12], in [14] and in assay [15] was “inactive” each time. For the same molecule, the Potency in assay [4] is 0.148 µM (active); in [5] it was 28.2 µM (active) and inactive; in assay [6] it was 31.6 µM (active); in [11], 28.2 µM (active) and inactive; in assay [13], 25.1 µM (active) and inactive.
Consider `CCc1cc(Nc2nccc(-c3c(-c4ccc(OC)c(C(=O)Nc5c(F)cccc5F)c4)nc4ccccn34)n2)c(OC)cc1N1CCC(N2CCN(S(C)(=O)=O)CC2)CC1`, for which the Potency result in assay [1], in assay [16], in assay [4], in [5], in [6] and in assay [17] was “inactive” in each case. Besides, the Potency entry in [7], in assay [9], in assay [10], in assay [11], in assay [13] and in assay [14] was “inactive” in each case. The Potency result in [15] was “inactive”.
For the molecule `COc1ccc(CCN2CCN(CCCc3ccccc3)CC2)cc1OC`, the Potency result in assay [16], in [2], in [3], in assay [4], in [5] and in [6] was “inactive” throughout. Further, the Potency result in assay [17], in assay [7], in assay [8], in assay [9], in [10] and in assay [11] was “inactive” in each case. In addition, the Potency result in [12], in [13] and in [15] was “inactive” each time. Further, the molecule was classed as inactive in [18].
For `CN[C@@H](C)C(=O)N[C@H]1CCCC[C@H]2CC[C@@H](C(=O)N[C@@H](c3ccccc3)c3cn(CCCCc4ccc(CCCCn5cc([C@@H](NC(=O)[C@@H]6CC[C@@H]7CCCC[C@H](NC(=O)[C@H](C)NC)C(=O)N76)c6ccccc6)nn5)cc4)nn3)N2C1=O`, the Potency in assay [16] was 23.5 µM (active); in assay [2] it was 9.35 µM (active). In addition, in assay [18], the molecule was called inactive.
Turning to `N[C@@H]1CONC1=O`, the Potency result in assay [5], in assay [6], in assay [17], in assay [7], in [8] and in assay [9] was “inactive” throughout. Also, the Potency entry in [10], in [11], in assay [12], in [13], in [14] and in assay [15] was “inactive” each time. Also, the Potency result in [20] was “inactive”. Also, the activity, negative = cell killing in [19] (setting [21]) was -2.69% (inactive); in [19] (setting [22]), 4.98% (inactive); in assay [19] (at 46 µM (top of the series), tumour line A), -17.4% (inactive); in [19] (setting [23]), -0.848% (inactive).
As for `CC(C)(N)C(=O)N[C@H](COCc1ccccc1)C(=O)N1CCC2(CC1)CN(S(C)(=O)=O)c1ccccc12`, the Potency result in assay [16], in assay [2], in assay [3], in assay [4], in assay [5] and in assay [6] was “inactive” in each case. Further, the Potency result in assay [17], in assay [8], in assay [10], in [11], in assay [12] and in [14] was “inactive” each time. Moreover, the Potency result in [15] is “inactive”.
With `CC(C)(C)OC(=O)CN(Cc1ccc(Cl)cc1)Cc1ccc([N+](=O)[O-])s1`, the Potency entry in assay [16], in assay [3] and in assay [4] was “inactive” each time.
In the case of `COc1ccccc1[C@H](c1cccc2ccccc12)[C@@](C)(C#N)C(=O)N1CCC(c2cccc(C(F)(F)F)c2)CC1`, the Potency entry in [5], in [6], in assay [17], in [7], in assay [8] and in [9] was “inactive” each time. Besides, the Potency entry in assay [10], in assay [11], in assay [12], in assay [14] and in assay [15] was “inactive” each time.
On to `CCC(C)(C)C(=O)O[C@H]1C[C@@H](C)C=C2C=C[C@H](C)[C@H](CC[C@@H]3C[C@@H](O)CC(=O)O3)[C@H]21`, for which the Potency result in assay [5], in [6], in [17], in assay [10], in assay [12] and in assay [13] was “inactive” in each case. The Potency result in assay [14] and in assay [15] was “inactive” in each case. In addition, the activity, negative = cell killing was -22.9% (inactive) in [19] (at 20 µM (top of the series), tumour line C) and -19.9% (inactive) in [19] (at 21.2 µM (top of the series), tumour line B). Besides, the Potency in [19] (tumour line A) is 0.891 µM (active); in assay [20], 3.55 µM (active).
Take `O=c1[nH]c(-c2ccc(C(F)(F)F)cc2)nc2c1CSCC2`: the Potency result in assay [16], in [2] and in assay [4] was “inactive” each time. The Potency in assay [7] was 28.2 µM (active).
As to `C#Cc1cccc(Nc2ncnc3cc(OCCOC)c(OCCOC)cc23)c1`, the Potency result in [16], in [2], in [5], in assay [17], in [7] and in assay [8] was “inactive” each time. Also, the Potency entry in [9], in [10], in assay [11], in [12] and in assay [15] was “inactive” throughout. The Potency in [4] is 29.6 µM (active); in assay [13] it was 10 µM (active).
In the case of `c1ccc([C@H]2CN3CCSC3=N2)cc1`, the Potency result in [16], in assay [2], in assay [3], in [4], in assay [5] and in assay [6] was “inactive” throughout. In addition, the Potency result in assay [17], in [7], in assay [8], in [9], in [10] and in [11] was “inactive” each time. For the same molecule, the Potency result in assay [12], in [13], in assay [14], in [15] and in [20] was “inactive” each time. Also, the values for the activity, negative = cell killing in assay [19] (setting [21]), in assay [19] (setting [22]) and in assay [19] (setting [23]) were -5.9% (inactive), -15.5% (inactive) and -7.79% (inactive), respectively. For the same molecule, the Potency in [19] (tumour line A) was 15.8 µM (active).
With `Cn1cc(-c2ccc3nnc(C(F)(F)c4ccc5ncccc5c4)n3n2)cn1`, the Potency entry in assay [16], in assay [2], in assay [3], in assay [4], in [5] and in [6] was “inactive” throughout. The Potency result in assay [17], in assay [7], in assay [8], in [9], in [10] and in assay [11] was “inactive” in each case. The Potency entry in [12], in [14] and in [15] was “inactive” throughout.
